Activity calls are given as the source filed them. The calls were made as follows: active = hit-call score of the fitted dose curve at least 0.9, where 1 is the maximum; inactive = score below 0.9.
How the values were obtained:
[1] = ATG_GLI_CIS: Attagene CIS-FACTORIAL HepG2 Assay for human Zinc Finger Protein GLI1 (AID 2282945); settings: HepG2, Attagene cis-factorial reporter mRNA, GLI element; actives raise or lower the signal
Procedure, shortened: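 Bidirectional curve fits relative to DMSO, using reporter mRNA levels from RT-PCR plus capillary electrophoresis. Cells were HepG2 transiently carrying cis-regulated reporter constructs, harvested 24 h after dosing.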

[2] = biological target: Bile acid receptor (Homo sapiens) (UniProt Q96RI1); assay: ATG_IR1_CIS: Attagene CIS-FACTORIAL HepG2 Assay for human Nuclear Receptor Subfamily 1 Group H Member 4 (NR1H4), IR1 submotif (AID 2282946); settings: IR1 reporter transcription, actives raise or lower the signal
Procedure, shortened: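 HepG2 cells transiently transfected with multiplexed cis-element reporter units read endogenous transcription factor activity. After 24 h compound exposure, reporter mRNA was quantified by RT-PCR, fluorescent labelling, HpaI digestion and capillary electrophoresis; bidirectional fitting versus DMSO baseline.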

[3] = ATG_GRE_CIS: Attagene CIS-FACTORIAL HepG2 Assay for human Glucocorticoid Response Elements (GRE) (AID 2282947); settings: HepG2 GRE cis-reporter, Attagene multiplex mRNA; actives raise or lower the signal
Procedure, shortened: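 Reporter transcripts read by RT-PCR with capillary electrophoresis fluorescence after a 24 h chemical exposure of HepG2 cells transiently transfected with multiple cis-element reporter units. Gain or loss fitted against DMSO.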

[4] = ATG_ISRE_CIS: Attagene CIS-FACTORIAL HepG2 Assay for human Interferon Regulatory Factor 1 (IRF1) binding to an Interferon-Stimulated Response Element (ISRE) (AID 2282948); settings: HepG2 ISRE cis-reporter (Attagene), mRNA transcription readout; actives raise or lower the signal
Procedure, shortened: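 Uses HepG2 liver cells transfected with cis-regulated reporters and measures mRNA 24 h post-dosing through RT-PCR, primer-extension labelling and capillary electrophoresis, with DMSO as negative control.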

[5] = ATG_M_32_CIS: Attagene CIS-FACTORIAL HepG2 Assay for M32 Transcription Factor (Internal Marker) (AID 2282949); settings: HepG2 Attagene cis-factorial M32 reporter, mRNA; actives raise or lower the signal;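 also: background control marker of the multiplexed CIS panel rather than a real target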
Procedure, shortened: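 HepG2 human liver cells transiently transfected with cis-promoter-driven multiple reporter transcription units, dosed 24 h. Reporter mRNA quantified by RT-PCR, FAM-labelled primer extension, HpaI digest and capillary electrophoresis; bidirectional fit versus DMSO baseline.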

[6] = ATG_M_06_CIS: Attagene CIS-FACTORIAL HepG2 Assay for M06 Transcription Factor (Internal Marker) (AID 2282950); settings: HepG2 Attagene CIS-FACTORIAL M06 internal marker reporter; actives raise or lower the signal
Procedure, shortened: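 Fluorescence-labelled RT-PCR products from cis-promoter reporter units, cut with HpaI and resolved by capillary electrophoresis, give the signal. Cells are human HepG2, dosed for 24 h. Serves as background control, fitted relative to DMSO.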

[7] = biological target: Hypoxia-inducible factor 1-alpha (Homo sapiens) (UniProt Q16665); assay: ATG_HIF1a_CIS: Attagene CIS-FACTORIAL HepG2 Assay for human Hypoxia Inducible Factor 1 (HIF1A) (AID 2282951); settings: HepG2 Attagene cis-factorial HIF1a reporter transcription; actives raise or lower the signal
Procedure, shortened: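 Cis-element reporter constructs were transiently transfected into HepG2 cells, which were treated for 24 h; reporter RNA was reverse-transcribed, amplified, labelled and resolved by capillary electrophoresis.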

[8] = biological target: Heat shock factor protein 1 (Homo sapiens) (UniProt Q00613); assay: ATG_HSE_CIS: Attagene CIS-FACTORIAL HepG2 Assay for human Heat Shock Transcription Factor 1 (HSE) (AID 2282953); settings: HepG2 HSE cis-reporter, Attagene RNA transcription; actives raise or lower the signal
Procedure, shortened: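 After a 24 h incubation with test chemical, transfected HepG2 cells were harvested for RNA; reporter transcripts were measured by RT-PCR and capillary electrophoresis. Values reflect gain or loss of signal relative to DMSO.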

[9] = ATG_MRE_CIS: Attagene CIS-FACTORIAL HepG2 Assay for human Metal Responsive Element (MRE) (AID 2282954); settings: HepG2 MRE cis-reporter transcription, Attagene multiplex; actives raise or lower the signal
Procedure, shortened: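 Endogenous MRE-dependent transcription read as reporter mRNA in transiently transfected human HepG2 cells at 24 h. RNA reverse-transcribed, PCR-amplified, labelled and resolved by capillary electrophoresis; gain or loss relative to DMSO.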

[10] = ATG_PBREM_CIS: Attagene CIS-FACTORIAL HepG2 Assay for human Phenobarbital-responsive Enhancer Module (PBREM) (AID 2282955); settings: HepG2 PBREM cis-reporter, Attagene multiplexed transcription; actives raise or lower the signal
Procedure, shortened: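 Multiplexed cis-reporter readout in human hepatoma HepG2 cells; PBREM-regulated transcript quantified after 24 h exposure by fluorescent RT-PCR fragment analysis. Signal changes up or down fitted relative to DMSO.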

[11] = biological target: Paired box protein Pax-6 (Homo sapiens) (UniProt P26367); assay: ATG_Pax6_CIS: Attagene CIS-FACTORIAL HepG2 Assay for human Paired Box 6 (PAX6) (AID 2282956); settings: HepG2 CIS-FACTORIAL PAX6 reporter transcription, RNA readout; actives raise or lower the signal
Procedure, shortened: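 DMSO-referenced bidirectional fits of reporter mRNA fluorescence; HepG2 with transient cis-promoter MRTUs, 24 h post-dose, RT-PCR plus capillary electrophoresis detection.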

[12] = ATG_PXRE_CIS: Attagene CIS-FACTORIAL HepG2 Assay for human Pregnane X Receptor Element (PXRE) (AID 2282957); settings: HepG2 Attagene CIS-FACTORIAL PXRE reporter, mRNA; actives raise or lower the signal
Procedure, shortened: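 After a 24 h chemical incubation, total RNA from transfected HepG2 cells was reverse-transcribed and reporter cDNA amplified, FAM-labeled, HpaI-digested and sized by capillary electrophoresis. DMSO served as baseline for bidirectional curve fitting.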

[13] = ATG_PPRE_CIS: Attagene CIS-FACTORIAL HepG2 Assay for human Peroxisome Proliferator-activated Response Element (PPRE) (AID 2282958); settings: HepG2 PPRE cis-element reporter, Attagene transcription factor profiling; actives raise or lower the signal
Procedure, shortened: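 DMSO served as negative control and baseline for bidirectional curve fitting. Signal came from PPRE-regulated reporter mRNA in HepG2 cells, measured 24 h post-dosing by RT-PCR, 6-FAM primer extension and capillary electrophoresis.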

[14] = ATG_RORE_CIS: Attagene CIS-FACTORIAL HepG2 Assay for human RAR-related Orphan Receptor Element (RORE) (AID 2282959); settings: HepG2 Attagene cis-factorial RORE reporter, mRNA; actives raise or lower the signal
Procedure, shortened: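 Transfect HepG2 with MRTUs; treat 24 h; extract RNA; RT with oligo(dT); PCR with reporter-specific primers; 6-FAM primer extension; HpaI digest 2 h at 37 C; capillary electrophoresis. Fit vs DMSO, bidirectional.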

[15] = ATG_Sox_CIS: Attagene CIS-FACTORIAL HepG2 Assay for human SRY-box transcription factor (SOX) (AID 2282960); settings: HepG2 Attagene cis-factorial SOX reporter, mRNA; actives raise or lower the signal
Procedure, shortened: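 Fluorescence-labelled cDNA fragments from reporter transcripts, sized by CE, give the signal. Cells: HepG2, transiently transfected with cis-regulated reporter units. Exposure 24 h; DMSO negative control; bidirectional curve fitting.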

[16] = biological target: Transcription factor Sp1 (Homo sapiens) (UniProt P08047); assay: ATG_Sp1_CIS: Attagene CIS-FACTORIAL HepG2 Assay for human Specificity Protein 1 (Sp1) (AID 2282961); settings: HepG2 Sp1 cis-reporter transcription, actives raise or lower the signal
Procedure, shortened: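 Chemicals are dosed onto HepG2 cells transfected with multiple cis-promoter reporter constructs, and after 24 h reporter RNA is reverse-transcribed, PCR-amplified and resolved by capillary electrophoresis for fluorescence quantitation; activity is scored up or down against DMSO.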

[17] = ATG_SREBP_CIS: Attagene CIS-FACTORIAL HepG2 Assay for human Sterol Regulatory Element Binding (SREBP) (AID 2282962); settings: HepG2 Attagene cis-factorial SREBP reporter, mRNA; actives raise or lower the signal
Procedure, shortened: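 In this cis-format assay, HepG2 liver cells express reporters controlled by promoter elements responsive to native transcription factors. Exposure lasts 24 h; reporter mRNA fluorescence from capillary electrophoresis gives the signal, fitted bidirectionally against DMSO.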

[18] = biological target: Signal transducer and activator of transcription 3 (Homo sapiens) (UniProt P40763); assay: ATG_STAT3_CIS: Attagene CIS-FACTORIAL HepG2 Assay for human Signal Transducer and Activator of Transcription 3 (STAT3) (AID 2282963); settings: HepG2, Attagene cis-factorial STAT3 reporter transcription; actives raise or lower the signal
Procedure, shortened: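 Readout is reporter transcript quantified by RT-PCR and capillary electrophoresis, with 6-FAM primer extension and HpaI digestion. Total RNA is taken 24 h after dosing transiently transfected HepG2 carrying cis-regulated reporter units. Bidirectional fit against DMSO.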

[19] = ATG_TA_CIS: Attagene CIS-FACTORIAL HepG2 Assay for human TA Basal Promoter (AID 2282964); settings: HepG2 Attagene CIS-factorial TA basal promoter reporter; actives raise or lower the signal
Procedure, shortened: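 Multiplexed mRNA reporter assay, HepG2, 24 h. Reporter cDNA amplified, 6-FAM primer-extended, HpaI-cut, CE-sized; DMSO = negative control and baseline.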

[20] = biological target: Hepatocyte nuclear factor 6 (Homo sapiens) (UniProt Q9UBC0); assay: ATG_HNF6_CIS: Attagene CIS-FACTORIAL HepG2 Assay for human Hepatocyte Nuclear Factor 6 (HNF6) (AID 2282952); settings: HepG2 Attagene cis-factorial HNF6 reporter transcription; actives raise or lower the signal
Procedure, shortened: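 First, HepG2 cells were transfected with the multiplexed cis reporter library and dosed with chemical for 24 h. Next, RNA was reverse-transcribed, PCR-amplified and fluorescently labelled. Finally, HpaI-digested fragments were read by capillary electrophoresis.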

Measured: AC50

Sequence of Signal transducer and activator of transcription 3 (Homo sapiens) (P40763 whole entry, looked up): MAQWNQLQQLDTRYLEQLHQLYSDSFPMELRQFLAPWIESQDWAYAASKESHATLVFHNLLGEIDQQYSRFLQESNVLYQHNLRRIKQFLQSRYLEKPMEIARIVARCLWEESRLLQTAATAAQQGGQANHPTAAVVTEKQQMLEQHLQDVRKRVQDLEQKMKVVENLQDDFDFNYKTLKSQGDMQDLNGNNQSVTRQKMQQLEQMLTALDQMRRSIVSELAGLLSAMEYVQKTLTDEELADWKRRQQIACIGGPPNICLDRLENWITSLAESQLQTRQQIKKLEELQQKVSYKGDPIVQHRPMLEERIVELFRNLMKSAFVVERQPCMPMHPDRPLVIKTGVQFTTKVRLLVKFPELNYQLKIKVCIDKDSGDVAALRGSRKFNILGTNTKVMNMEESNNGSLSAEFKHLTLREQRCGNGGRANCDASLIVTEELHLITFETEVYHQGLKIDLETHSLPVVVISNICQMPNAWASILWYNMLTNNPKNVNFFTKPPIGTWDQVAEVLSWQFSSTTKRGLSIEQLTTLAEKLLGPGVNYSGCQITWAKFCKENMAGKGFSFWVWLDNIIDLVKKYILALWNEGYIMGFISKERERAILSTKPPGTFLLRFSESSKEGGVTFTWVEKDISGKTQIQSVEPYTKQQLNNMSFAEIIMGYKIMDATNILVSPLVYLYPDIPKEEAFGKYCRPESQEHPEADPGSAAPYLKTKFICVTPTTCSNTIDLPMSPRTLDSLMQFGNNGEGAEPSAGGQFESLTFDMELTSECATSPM
Sequence of Bile acid receptor (Homo sapiens) (Q96RI1 whole entry, looked up): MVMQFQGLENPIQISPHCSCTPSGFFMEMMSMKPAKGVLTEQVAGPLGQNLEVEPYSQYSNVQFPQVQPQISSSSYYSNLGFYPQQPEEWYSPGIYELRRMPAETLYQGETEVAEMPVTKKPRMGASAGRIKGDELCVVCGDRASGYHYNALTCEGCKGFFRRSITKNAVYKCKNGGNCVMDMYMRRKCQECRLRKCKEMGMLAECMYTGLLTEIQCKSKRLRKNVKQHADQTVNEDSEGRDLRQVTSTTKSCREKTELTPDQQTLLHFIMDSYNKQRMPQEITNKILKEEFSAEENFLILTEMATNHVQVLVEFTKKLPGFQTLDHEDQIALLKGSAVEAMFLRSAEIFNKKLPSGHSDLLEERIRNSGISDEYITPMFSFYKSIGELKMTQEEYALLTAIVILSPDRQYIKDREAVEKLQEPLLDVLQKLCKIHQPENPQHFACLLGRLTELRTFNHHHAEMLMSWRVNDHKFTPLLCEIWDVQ
Sequence of Hepatocyte nuclear factor 6 (Homo sapiens) (Q9UBC0 whole entry, looked up, the tested form may be a part): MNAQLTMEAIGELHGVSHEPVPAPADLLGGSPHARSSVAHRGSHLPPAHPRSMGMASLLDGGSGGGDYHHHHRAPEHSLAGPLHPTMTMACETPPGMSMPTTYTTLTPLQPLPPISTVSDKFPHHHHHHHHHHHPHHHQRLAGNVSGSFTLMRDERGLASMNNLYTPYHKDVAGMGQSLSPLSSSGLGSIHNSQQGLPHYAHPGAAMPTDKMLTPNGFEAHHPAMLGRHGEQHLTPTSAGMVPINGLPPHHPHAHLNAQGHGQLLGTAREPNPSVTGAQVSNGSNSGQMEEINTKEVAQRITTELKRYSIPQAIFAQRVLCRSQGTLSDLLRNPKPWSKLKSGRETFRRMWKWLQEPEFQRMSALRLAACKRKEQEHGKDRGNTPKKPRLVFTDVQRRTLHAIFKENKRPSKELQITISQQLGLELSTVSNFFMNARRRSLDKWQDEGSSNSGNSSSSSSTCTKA
Sequence of Heat shock factor protein 1 (Homo sapiens) (Q00613 whole entry, looked up): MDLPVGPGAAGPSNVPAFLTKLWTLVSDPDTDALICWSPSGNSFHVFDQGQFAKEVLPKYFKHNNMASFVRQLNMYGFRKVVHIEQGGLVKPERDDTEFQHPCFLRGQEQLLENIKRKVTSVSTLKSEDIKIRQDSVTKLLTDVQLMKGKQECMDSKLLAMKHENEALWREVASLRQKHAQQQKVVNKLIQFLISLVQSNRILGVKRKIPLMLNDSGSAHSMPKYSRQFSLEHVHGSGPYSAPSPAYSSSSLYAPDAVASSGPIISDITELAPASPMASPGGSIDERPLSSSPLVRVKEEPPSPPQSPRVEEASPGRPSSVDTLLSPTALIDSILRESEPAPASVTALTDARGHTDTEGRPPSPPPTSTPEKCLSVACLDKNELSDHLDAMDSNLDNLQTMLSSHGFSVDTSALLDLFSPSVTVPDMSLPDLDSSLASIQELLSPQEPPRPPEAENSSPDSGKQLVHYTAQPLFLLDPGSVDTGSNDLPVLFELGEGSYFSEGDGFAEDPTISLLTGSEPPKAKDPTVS
Sequence of Transcription factor Sp1 (Homo sapiens) (P08047 whole entry, looked up): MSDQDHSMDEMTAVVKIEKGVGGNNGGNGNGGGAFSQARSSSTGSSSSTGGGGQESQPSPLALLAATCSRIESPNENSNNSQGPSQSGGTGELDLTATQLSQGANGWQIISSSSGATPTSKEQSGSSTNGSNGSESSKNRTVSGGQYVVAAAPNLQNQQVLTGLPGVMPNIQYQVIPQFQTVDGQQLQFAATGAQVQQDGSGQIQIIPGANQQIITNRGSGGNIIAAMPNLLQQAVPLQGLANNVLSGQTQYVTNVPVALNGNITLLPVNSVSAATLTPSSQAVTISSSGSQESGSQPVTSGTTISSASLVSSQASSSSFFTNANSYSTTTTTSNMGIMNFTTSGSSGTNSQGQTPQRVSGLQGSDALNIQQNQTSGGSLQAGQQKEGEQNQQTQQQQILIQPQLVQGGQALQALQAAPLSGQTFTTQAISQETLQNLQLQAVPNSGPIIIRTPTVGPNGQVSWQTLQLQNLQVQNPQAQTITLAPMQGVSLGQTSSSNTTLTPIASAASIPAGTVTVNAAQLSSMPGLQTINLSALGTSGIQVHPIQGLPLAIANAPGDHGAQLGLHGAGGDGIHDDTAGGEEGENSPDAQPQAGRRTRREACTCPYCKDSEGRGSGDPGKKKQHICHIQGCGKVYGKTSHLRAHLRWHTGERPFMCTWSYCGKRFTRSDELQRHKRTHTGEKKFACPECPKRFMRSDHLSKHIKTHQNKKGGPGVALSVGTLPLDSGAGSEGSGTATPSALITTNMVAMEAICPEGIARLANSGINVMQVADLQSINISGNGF
Sequence of Paired box protein Pax-6 (Homo sapiens) (P26367 whole entry, looked up): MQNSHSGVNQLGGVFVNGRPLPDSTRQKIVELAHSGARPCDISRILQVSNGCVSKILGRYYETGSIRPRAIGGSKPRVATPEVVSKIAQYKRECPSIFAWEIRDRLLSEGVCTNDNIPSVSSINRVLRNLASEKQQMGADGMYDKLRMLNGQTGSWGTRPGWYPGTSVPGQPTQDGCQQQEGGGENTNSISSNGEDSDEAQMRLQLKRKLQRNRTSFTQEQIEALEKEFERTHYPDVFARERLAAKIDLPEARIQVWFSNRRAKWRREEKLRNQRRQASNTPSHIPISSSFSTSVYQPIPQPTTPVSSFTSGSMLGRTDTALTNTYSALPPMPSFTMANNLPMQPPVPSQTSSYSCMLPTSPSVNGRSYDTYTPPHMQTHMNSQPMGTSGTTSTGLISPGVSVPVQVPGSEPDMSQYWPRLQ
Sequence of Hypoxia-inducible factor 1-alpha (Homo sapiens) (Q16665 whole entry, looked up): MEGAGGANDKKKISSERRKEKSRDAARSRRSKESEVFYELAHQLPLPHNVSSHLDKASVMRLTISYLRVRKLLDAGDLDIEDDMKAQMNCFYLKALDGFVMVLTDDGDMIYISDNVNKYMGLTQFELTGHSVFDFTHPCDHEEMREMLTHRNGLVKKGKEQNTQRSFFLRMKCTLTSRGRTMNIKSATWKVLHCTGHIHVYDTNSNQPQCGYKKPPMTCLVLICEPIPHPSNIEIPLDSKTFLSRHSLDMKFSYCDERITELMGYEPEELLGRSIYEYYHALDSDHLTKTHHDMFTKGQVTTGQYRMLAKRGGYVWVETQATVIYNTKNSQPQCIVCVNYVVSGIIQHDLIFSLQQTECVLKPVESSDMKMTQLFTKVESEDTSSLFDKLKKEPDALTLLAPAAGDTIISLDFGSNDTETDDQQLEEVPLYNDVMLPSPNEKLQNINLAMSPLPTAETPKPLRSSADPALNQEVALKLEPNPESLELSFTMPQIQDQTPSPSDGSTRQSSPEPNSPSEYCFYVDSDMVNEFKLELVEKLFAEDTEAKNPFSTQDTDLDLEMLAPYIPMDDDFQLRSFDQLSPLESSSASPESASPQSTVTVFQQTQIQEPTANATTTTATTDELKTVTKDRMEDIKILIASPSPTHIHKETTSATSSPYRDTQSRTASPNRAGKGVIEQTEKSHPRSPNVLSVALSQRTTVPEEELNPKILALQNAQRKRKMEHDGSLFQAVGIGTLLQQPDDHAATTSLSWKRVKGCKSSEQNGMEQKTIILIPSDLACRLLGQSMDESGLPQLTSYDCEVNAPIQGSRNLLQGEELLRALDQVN

CCCCCCCCn1sc(Cl)c(Cl)c1=O
active: [1] 11.1 µM | [3] 18.6 µM | [5] 15.9 µM | [7] 16.3 µM | [8] 11.1 µM | [12] 4.27 µM | [17] 14.5 µM | [19] 8.12 µM
not listed: [20]
inactive: all other assays above

O=c1[nH]cccc1O
not listed: [14] | [20]
inactive: all other assays above

O=S(=O)(O)CCC(F)(F)C(F)(F)C(F)(F)C(F)(F)F
not listed: [8] | [12] | [20]
inactive: all other assays above

O=S(=O)(O)c1ccc(Cl)cc1
not listed: [12] | [14] | [20]
inactive: all other assays above

CC(=O)c1ccccc1N
not listed: [8] | [20]
inactive: all other assays above

OCCCC(F)(F)C(F)(F)C(F)(F)C(F)(F)C(F)(F)C(F)(F)C(F)(F)C(F)(F)F
active: [4] 50 µM | [11] 29.9 µM | [13] 20.9 µM
not listed: [8] | [12]
inactive: all other assays above

COCCOCCC[Si](C)(O[Si](C)(C)C)O[Si](C)(C)C
active: [2] 51 µM | [3] 8.99 µM | [10] 8.38 µM | [15] 8.52 µM | [16] 9.13 µM | [17] 6.62 µM
not listed: [8] | [12]
inactive: all other assays above

CCOC(=O)CCC(C)=O
not listed: [20]
inactive: all other assays above

CN(C(=O)C(F)(F)C(F)(F)C(F)(F)F)[Si](C)(C)C
not listed: [8] | [12] | [14]
inactive: all other assays above

FC(F)(F)C(F)(F)C(F)(F)CC1CO1 (centres undefined)
not listed: [14] | [20]
inactive: all other assays above

CC(C)CC=C(C=O)c1ccccc1
active: [12] 0.956 µM
not listed: [8] | [10]
inactive: all other assays above

Nc1cccnc1N
not listed: [10] | [20]
inactive: all other assays above

NC(=O)C(F)(F)C(F)(F)C(F)(F)C(F)(F)C(F)(F)C(F)(F)C(F)(F)F
not listed: [20]
inactive: all other assays above

CSc1ccc(Cl)cc1
not listed: [10] | [20]
inactive: all other assays above

Cc1ccc(O)c(-n2nc3ccccc3n2)c1
active: [13] 13.5 µM
not listed: [12] | [14] | [20]
inactive: all other assays above

— PubChem BioAssay (EPA / NIEHS)
